# Measurements: PubChem BioAssay (EPA / NIEHS)
# Values joined by “and” are separate entries in the source; they are usually repeats but may differ in a detail not shown here. Equal entries are not always repeated. More than one record can exist for a structure, and the calls need not agree. Active and inactive are the calls of the source. How the source made its calls: active means hit-call score of the fitted dose curve at least 0.9, where 1 is the maximum; inconclusive means response in the unintended direction; inactive means score below 0.9.
# Tested on: rat Monoamine Oxidase, MAO-A, Central (MAOAC), gene 29253
# Experiment: NVS_ENZ_rMAOAC: NovaScreen (NVS) Enzymatic Assay for rat Monoamine Oxidase, MAO-A, Central (MAOAC) (AID 2283243);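 further: potency refers to inhibition seen as signal drop below DMSO baseline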
# Procedure: NVS_ENZ_rMAOAC is a biochemical, single-readout assay that uses extracted gene-proteins from Rat brain in a tissue-based cell-free assay. Measurements were taken 1.5 hours after chemical dosing in a 96-well plate.NVS_ENZ_rMAOAC is one of one assay component(s) measured or calculated from the NVS_ENZ_rMAOAC assay. It is designed to make measurements of enzyme activity, a form of enzyme reporter, as detected with scintillation counting signals by Lysate-based radiodetection technology.Data from the assay component NVS_ENZ_rMAOAC was analyzed into 1 assay endpoint. This assay endpoint, NVS_ENZ_rMAOAC, was analyzed in the positive analysis fitting direction relative to DMSO as the negative control and baseline of activity. Using a type of enzyme reporter, loss-of-signal activity can be used to understand changes in the enzymatic activity as they relate to the gene Maoa. Furthermore, this assay endpoint can be referred to as a primary readout, because this assay has produced multiple assay endpoints where this one serves a enzymatic activity function. To generalize the intended target to other relatable targets, this assay endpoint is annotated to the oxidoreductase intended target family, where the subfamily is monoamine oxidase.
# Binding assays used specific radioligands (tritiated, iodinated) with non-radioactive competitive displacement ligands in agonist or antagonist protocols (as indicated) and various reference compounds and inhibitors to titrate specific binding to receptors and transporters. Most enzyme assays (CYPs, kinases, phosphatases, proteases, HDACs) used recombinant protein and specific substrates (fluorescence mostly, some colorimetric and radioactive) and inhibitors, followed by a biochemical separation of substrate and product. All assays for the biochemical HTS were initially run in duplicate at a single concentration (10 uM for CYP450 assays and 25 uM for all others). […] Each assay was run with positive and negative controls, and concurrent controls on every plate. The follow-up (secondary) screen tested active chemical-pairs in concentration series, as well as a few additional assays not tested in the primary screen, some selected negative inactives, and several cases re-run in the concentration series for confirmatory purposes.
SMILES,AC50,outcome
Cc1ccc(-c2c(Cl)nc(C#N)n2S(=O)(=O)N(C)C)cc1,4.79 µM (active),
CC1=C(C(=O)Nc2ccccc2)SCCO1,17.5 µM (active),
CC1COC(Cn2cncn2)(c2ccc(Oc3ccc(Cl)cc3)cc2Cl)O1 (configuration not stated),1.8 µM (active),
COC(=O)c1ccccc1C(=O)OC,,inactive
CCNc1nc(Cl)nc(NC(C)C)n1,25 µM (active) and 8.22 µM (active),inactive
O=C(Nc1ccccc1)Nc1ccnc(Cl)c1,25 µM (active),
Oc1ccccc1-c1ccccc1,25 µM (active),
CON(C)C(=O)Nc1ccc(Cl)c(Cl)c1,20.5 µM (active) [middle of 4 runs],
COc1nc(C)nc(NC(=O)NS(=O)(=O)c2ccccc2Cl)n1,37.7 µM (active),inactive
Fc1ccc(Oc2ccnc3cc(Cl)cc(Cl)c23)cc1,,inactive
